We go through six molecules from PubChem BioAssay.

The structures appear in SMILES notation. Where “and” joins values, the source holds several entries; their conditions need not be identical. Identical values can stand only once. Results filed as inconclusive are left out. Calls of active or inactive are those of the source. Unless noted, no cut-off is given here; in the data, nearly all actives have AC50 up to about 26 µM.

Test [1] in a line: growth inhibition of DIPG glioma cells, dose response, cell-based, SU-DIPG-XVII, MIPE5.0, CellTiter-Glo, qHTS (AID 1347060).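 For AC50: cells exposed to compound for 48 hours before viability readout.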 As to conditions: SU-DIPG-XVII viability, CellTiter-Glo ATP luminescence.
Test [2] in a line: growth inhibition of DIPG glioma cells, dose response, cell-based, SU-DIPG-XIII, MIPE4.0, CellTiter-Glo, qHTS (AID 1347061; cut-off not given, nearly all actives have AC50 up to about 37 µM;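 note: cells exposed to compound for 48 hours before readout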). As to conditions: SU-DIPG-XIII viability, CellTiter-Glo ATP luminescence. (ATP-based viability assays read luminescence as a measure of living cells.)
Test [3] is described as follows: growth inhibition of DIPG glioma cells, dose response, cell-based, JHH-DIPG-1, MIPE4.0, CellTiter-Glo, qHTS (AID 1347062; cut-off not given, nearly all actives have AC50 up to about 27 µM;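 for AC50: cells exposed to compound for two days before readout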). As to conditions: JHH-DIPG-1 viability, CellTiter-Glo ATP luminescence.
A short description of test [4]: growth inhibition of DIPG glioma cells, dose response, cell-based, SU-DIPG-IV, MIPE4.0, CellTiter-Glo, qHTS (AID 1347063; cut-off not given, nearly all actives have AC50 up to about 30 µM;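 note: compound exposure lasted 48 hours before the viability readout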). As to conditions: SU-DIPG-IV viability, CellTiter-Glo ATP luminescence.
A short description of test [5]: growth inhibition of DIPG glioma cells, dose response, cell-based, SU-DIPG-XIII, MIPE5.0, CellTiter-Glo, qHTS (AID 1347064; cut-off not given, nearly all actives have AC50 up to about 23 µM;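 for AC50: cells exposed to compound for 48 hours before the viability read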). As to conditions: SU-DIPG-XIII viability, CellTiter-Glo ATP luminescence.
A short description of test [6]: viability loss in pontine glioma line – cell-based, SU-DIPG-XXV, MIPE5.0, CellTiter-Glo, qHTS, dose response (AID 1347065).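 Note: cells exposed to compound for 48 hours before ATP readout.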 As to conditions: CellTiter-Glo ATP luminescence.
Test [7] is described as follows: SU-DIPG-VI glioma cell viability, MIPE4.0 library, CellTiter-Glo luminescence, qHTS (AID 1347066; cut-off not given, nearly all actives have AC50 up to about 30 µM;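 note: cells exposed to compound for 48 hours before readout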). As to conditions: CellTiter-Glo ATP luminescence.
The nature of test [8]: JHH-DIPG-1 glioma cell viability, MIPE5.0 library, CellTiter-Glo luminescence, qHTS (AID 1347067).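 Note: cells exposed to compound for 48 hours before readout.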 As to conditions: JHH-DIPG-1 glioma viability, CellTiter-Glo ATP luminescence.
Test [9] is described as follows: SU-DIPG-XXV glioma cell viability, MIPE5.0 library, qHTS (AID 1347068; cut-off not given, nearly all actives have IC50 up to about 30 µM;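 for IC50: cells exposed to compound for 48 hours before viability readout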).
Test [10] in a line: sensitizers of A549 cells to miR-34 induction, primary screen, imaging, A549 dox-inducible miR-34, nuclei and caspase counts (AID 1347080;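 active = compounds whose cell count with miR-34 switched on is under 0.7 times the count with it off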). As to conditions: A549 miR-34 inducible, Hoechst nuclei count, 48 h.
Test [11] can be described thus: modifiers of HSF1 nuclear foci, imaging, Selleck Cancer Library (AID 1347162; in the data active = plate-normalised HSF1 focus index below about 0.46). As to conditions: human cells, at 10 µM; SSMD: measured here: HSF1 foci SSMD mean; cell count: measured here: cell number; plate-normalised HSF1 focus index: stronger effect = lower value.
Test [12] can be described thus: survival rescue of mitochondrial mutant cells in low glucose, primary screen, MELAS cybrids, Rieske KO mouse fibroblasts, CellTiter-Glo (AID 1508586;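 active = mean z-score across replicates of 1.96 or higher in either the MELAS or the Rieske mutant cell line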;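 note: z relative to plate mean and SD of compound and empty wells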).
Test [13] is described as follows: viability rescue of complex I mutant cybrids, primary screen, cell-based, galactose medium, ATP luminescence (AID 1645843;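 active = z-score of at least 1.8 in each of two replicates, scored against plate mean and spread of sample wells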;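 note: positive z means more ATP and so rescue of galactose-driven cybrid death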). As to conditions: complex I mutant cybrid cells, 72 h, stronger effect = higher value.

What is called AC50 is the concentration giving half of the maximal activity seen. The term IC50 denotes the concentration at which inhibition is half-maximal. For `CO[C@H]1/C=C\C=C(\C)C(=O)NC2=CC(=O)C(NCCN(C)C)=C(C[C@@H](C)C[C@H](OC)[C@H](O)[C@@H](C)/C=C(/C)[C@@H]1OC(N)=O)C2=O`, the AC50 in test [1] was 52.5 nM (active); in test [2], 83.3 nM (active); in test [3], 187 nM (active); in test [4], 13.2 nM (active); in test [5] it was 118 nM (active); in [6], 235 nM (active). In addition, the AC50 in test [7] was 5260 nM (active); in [8], 74.2 nM (active). The half-maximal inhibitory concentration (IC50) in [9] was 1180 nM (active).
`CC1(C)SCCN(S(=O)(=O)c2ccc(OCC#CCO)cc2)[C@H]1C(=O)NO`: the result in test [1], in test [2], in test [3], in [4], in test [5] and in [6] was inactive. Besides, the molecule was called inactive in [7], in test [8] and in test [9].
Regarding `COc1cc(CCc2cc(NC(=O)c3ccc(N4C[C@@H](C)N[C@@H](C)C4)cc3)n[nH]2)cc(OC)c1`, the AC50 in test [1] was 417 nM (active); in test [2], 8330 nM (active); in [3] it was 18700 nM (active); in [4] it was 16600 nM (active); in test [5] it was 235 nM (active); in [6], 263 nM (active). For the same molecule, the results for the AC50 in [7] and in test [8] were 23500 nM (active) and 13200 nM (active), respectively. Also, the IC50 in test [9] is 8330 nM (active).
On to `COc1cc2nc(N3CCCN(C)CC3)nc(NC3CCN(Cc4ccccc4)CC3)c2cc1OC`, for which the AC50 in test [1] was 10500 nM (active); in test [2], 26400 nM (active); in [3], 7430 nM (active); in [4], 10500 nM (active); in [5], 13200 nM (active); in test [6], 10500 nM (active). Moreover, the results for the AC50 in [7] and in test [8] were 9350 nM (active) and 13200 nM (active), respectively. For the same molecule, the IC50 in test [9] is 11800 nM (active). The fold change in test [10] (stronger effect = lower value, cell number ratio, induced over uninduced) is 0.884 (inactive) and 1.04 (inactive) and 1.01 (inactive); in test [10] (measured here: relative caspase fold change +Dox/-Dox), 1.51 and 1.3 and 0.404. Further, the cell count in test [10] (measured here: total cells with miR-34 induction, stronger effect = lower value) was 672 and 5080 and 2320; in test [10] (measured here: total cells without miR-34 induction) it was 760 and 4890 and 2300; in test [11], 6820. The molecule further returned an SSMD in test [11] of 1.64. Moreover, the plate-normalised HSF1 focus index in [11] is 1.1 (inactive). Besides, the z-score in test [12] (MELAS cybrid survival, CellTiter-Glo 48 h, stronger effect = higher value) is -0.436 (inactive); in test [12] (Rieske KO mouse fibroblast survival, CellTiter-Glo 72 h), -1.67; in test [13], -1.38 (inactive).
On to `COC(=O)C[C@](O)(CCCC(C)(C)O)C(=O)O[C@@H]1C(OC)=CC23CCCN2CCc2cc4c(cc2[C@H]13)OCO4` (some centres undefined), for which the AC50 in test [1] is 66.1 nM (active); in test [5], 118 nM (active); in test [6] it was 93.4 nM (active); in test [8], 332 nM (active). Besides, the molecule was called inactive in test [2], in test [3], in test [4], in [7] and in [9].
Consider `CCC(C(=O)O)C1CCC(C)C(C(C)C(O)C(C)C(=O)C(CC)C2OC3(C=CC(O)[C@@]4(CC[C@](C)(C5CC[C@@](O)(CC)C(C)O5)O4)O3)C(C)CC2C)O1` (some centres undefined), for which the AC50 in [1] is 2350 nM (active); in test [2] it was 935 nM (active); in test [3], 3320 nM (active); in test [4] it was 1660 nM (active); in test [5] it was 3320 nM (active); in test [6], 833 nM (active). In addition, the AC50 was 1870 nM (active) in test [7] and 934 nM (active) in [8]. Moreover, the IC50 in test [9] is 2350 nM (active).
